The source of these data is PMC5540273 (PLoS ONE, 2017).

What all share (conditions): concentration: 1 μM, replicates: in singlicate; n = 1
Test [1] concerns T1, MEK5.
T1 construct: gene MAP2K5

The subject of test [2] is T2, MEK6.
T2 construct: gene MAP2K6

Test [3] deals with MELK.
Test [4] concerns MERTK.
Test [5] relates to MET.
Test [6] concerns T3, MINK.
T3 construct: gene MINK1

Test [7] has as its system MKK7.
In test [8] the test system is MKNK1.
The test system of test [9] is MKNK2.
The subject of test [10] is T4, MLCK.
T4 construct: gene MYLK3
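Also: KINOMEscan kinase panel screen.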

Turning to `COC(=O)Nc1nc2ccc(Oc3ccc(CC(=O)Nc4cc(C(F)(F)F)ccc4F)cc3)cc2[nH]1` [GW680903], the “%Inh” value worked out at 31% in test [1]; 0% in test [2]; 0% in test [3]; 44% in test [4]; 0% in test [5]; 0% in [6]. Besides, the “%Inh” value in [7] is 8%; in [8], 13%; in [9], 3%; in test [10] it was 0%.

As to `CCNc1nccc(-c2c(-c3ccc(F)cc3)ncn2C2CCN(C)CC2)n1`, the “%Inh” value in test [1] was determined as 19%; in test [2], 15%; in test [3], 11%; in test [4], 25%; in [5], 0%; in test [6], 30%. Also, the “%Inh” value in test [7], in test [8], in test [9] and in test [10] was 0% throughout.

For the compound `COC(=O)Nc1nc2cc(Oc3ccc(NC(=O)Nc4cccc(SC)c4)cc3)ccc2[nH]1.Cl` [GW697999], the “%Inh” value is recorded as 55% in test [1]; 0% in test [2]; 0% in [3]; 89% in test [4]; 21% in test [5]; 23% in test [6]. The “%Inh” value in [7] worked out at 0%; in test [8], 32%; in test [9], 65%; in test [10], 0%.

As for `Cc1ccc(O)cc1Nc1ccnc2ccc(C(C)(C)C)cc12` [GW856805], the “%Inh” value in [1] is recorded as 86%; in [2], 25%; in [3] it was 8%; in test [4] it was 46%; in test [5], 0%; in [6], 10%. For the same compound, the “%Inh” value in [7] turned out to be 40%; in [8] it was 0%; in [9], 30%; in [10], 4%.

In the case of `Cc1ccc(NC(=O)c2ccnc(N3CCCCC3)c2)cc1-c1ccc(C(=O)NCC2CC2)cc1` [GW775610], the “%Inh” value amounted to 1% in [1]; 6% in [2]; 0% in test [3]; 3% in [4]; 0% in [5]; 5% in test [6]. The “%Inh” value in test [7] was found to be 0%; in test [8] it was 0%; in test [9] it was 33%; in test [10] it was 0%.

Consider `Cc1ccc(NC(=O)c2ccc(Cl)c(Cl)c2)cc1-c1ccc(C(=O)Nc2ccncc2)cc1` [GSK1398460], for which the “%Inh” value in [1] stood at 27%; in [2] it was 5%; in [3] it was 0%; in test [4] it was 36%; in test [5], 0%; in [6], 6%. The “%Inh” value is listed as 0% in test [7], 11% in test [8], 0% in test [9] and 0% in test [10].

As to `Cl.Cl.NC(CNC(=O)c1cc(Br)c(-c2ccnc3[nH]ccc23)s1)c1ccccc1` (centres unmarked) [GSK1322949], the “%Inh” value in test [1] came to 59%; in [2], 0%; in test [3], 74%; in test [4] it was 58%; in test [5] it was 22%; in [6] it was 69%. In addition, the “%Inh” value in test [7] amounted to 0%; in [8] it was 68%; in test [9], 99.9%; in test [10], 70%.

`COc1cc(Nc2nccc(N3CCC(NS(=O)(=O)c4ccc(NC(C)=O)cc4)CC3)n2)cc(OC)c1OC` [GSK1379825]: the “%Inh” value in test [1] was determined as 88%; in [2], 24%; in [3] it was 19%; in test [4], 38%; in test [5], 0%; in test [6], 0%. In addition, the “%Inh” value in test [7] is 15%; in [8] it was 0%; in test [9], 83%; in test [10], 0%.

For `NCCC(NC(=O)c1cc(Br)c(-c2ccnc3[nH]ccc23)s1)c1ccccc1.O=C(O)C(F)(F)F.O=C(O)C(F)(F)F` (centres unmarked) [GSK1307810], the “%Inh” value is on record as 18% in test [1]; 8% in [2]; 74% in test [3]; 25% in [4]; 24% in test [5]; 55% in test [6]. In addition, the “%Inh” value in [7] was 18%; in test [8], 32%; in test [9] it was 93.9%; in [10], 85%.

Consider `Nc1ncnc2scc(-c3ccc(NC(=O)Cc4cc(F)ccc4F)cc3)c12.O=C(O)C(F)(F)F` [SB-731254-M], for which the “%Inh” value in [1] is reported as 99.7%; in test [2], 11%; in [3], 4%; in test [4], 14%; in test [5] it was 0%; in [6], 35%. Besides, the “%Inh” value in test [7] stood at 0%; in [8], 0%; in test [9], 47%; in [10] it was 60%.

Turning to `CCn1cnc2c(NCc3ccccc3)ncnc21` [SKF-96418], the “%Inh” value in test [1] stood at 38%; in test [2], 9%; in [3], 0%; in [4] it was 0%; in test [5] it was 0%; in test [6] it was 12%. Also, the “%Inh” value in test [7] is recorded as 17%; in test [8], 0%; in test [9], 0%; in test [10] it was 0%.

Consider `CN1CCN(Cc2ccc(NC(=O)Nc3ccc(N(C)c4ccnc(Nc5ccc(CS(C)(=O)=O)cc5)n4)cc3)cc2)CC1.Cl` [GW827654], for which the “%Inh” value in test [1] stood at 99.1%; in test [2], 0%; in [3], 32%; in test [4] it was 72%; in test [5] it was 67%; in [6] it was 95.6%. Also, the “%Inh” value came to 0% in test [7], 96.7% in test [8], 100% in test [9] and 26% in [10].

As to `COc1ccc(C)c(Nc2ccnc(Nc3ccc(-c4cnc[nH]4)cc3)n2)c1.Cl` [GW784041], the “%Inh” value worked out at 99.7% in test [1]; 0% in test [2]; 34% in [3]; 7% in test [4]; 15% in test [5]; 44% in test [6]. Also, the “%Inh” value in test [7] was 0%; in [8], 8%; in test [9], 0%; in test [10], 0%.

With `Nc1cccc(-c2ccc3c(N)n[nH]c3c2)c1` [GSK2193613], the “%Inh” value in test [1] is 64%; in test [2], 0%; in [3], 0%; in [4], 0%; in [5], 6%; in test [6] it was 73%. Also, the “%Inh” value stood at 0% in test [7], 2% in [8], 64% in test [9] and 95.4% in test [10].

Turning to `CSc1ccc(NC2=C(c3ccc(Cl)cc3)C(=O)NC2=O)cc1` [SB-317658], the “%Inh” value in test [1] stood at 22%; in [2], 3%; in [3] it was 0%; in test [4], 0%; in test [5], 0%; in test [6] it was 0%. Further, the “%Inh” value in test [7] came to 0%; in [8] it was 14%; in test [9], 0%; in test [10] it was 29%.

On to `COc1cc(Nc2nccc(N3CCC(NC(=O)Nc4ccc5c(c4)OCO5)C3)n2)cc(OC)c1OC` (centres unmarked) [GSK1379766], for which the “%Inh” value in [1] is listed as 98.8%; in [2], 0%; in test [3] it was 0%; in test [4] it was 40%; in [5], 12%; in [6], 0%. The “%Inh” value in test [7] is recorded as 0%; in test [8], 14%; in test [9], 66%; in test [10], 0%.

In the case of `Fc1cc(Cl)ccc1Nc1ccnc2cc(-c3ccc(CN4CCSCC4)o3)ccc12` [GW560106], the “%Inh” value in test [1] worked out at 99.8%; in test [2], 0%; in [3] it was 0%; in test [4], 40%; in test [5], 28%; in test [6], 63%. Also, the “%Inh” value was 0% in test [7], 1% in test [8], 45% in test [9] and 5% in test [10].
